High-throughput results deposited in PubChem by National Center for Advancing Translational Sciences (NCATS).
Rows were chosen to be rich in hits. Some 2.3% of all compounds tested hit in one or more screens of this group.
FBPA coupling cs: coupling enzyme interference in Giardia aldolase counter-screen; activity change, negative = inhibition, % at 58.2 µM, hits read low; AID 2472; 290,000 tested, 0.67% active; coupling enzyme system counterscreen, AmpLite Red fluorescence; in the data active means activity change below about -30%
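Activity here indicates interference with the coupling reaction, not aldolase inhibition. Compounds at 57.5 uM final met coupling enzymes for 10 min at RT; substrate and AmpLite Red detection followed, with a 525/598 nm fluorescence read after 20 min.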
Tau fibril ThT: blocks human tau fibril formation measured by thioflavin T; P10636; recombinant tau K18 P301L, heparin-induced fibrillization, ThT fluorescence; Potency, µM (doses to about 57.4 µM), for the others: top-dose activity, negative = inhibition, most hits filed as inhibitors; 270,000 tested, 2.1% active; further: potency means the concentration at half of the fitted maximal effect; nearly all actives have a fitted effect of over 55% in size
Target sequence (P10636 561-689 P618L limits assumed): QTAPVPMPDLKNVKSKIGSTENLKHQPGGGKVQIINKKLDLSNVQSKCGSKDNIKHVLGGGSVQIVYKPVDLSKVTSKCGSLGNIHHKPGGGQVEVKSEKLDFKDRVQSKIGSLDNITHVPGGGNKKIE
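Fibril formation assay: tau K18 P301L at 15 uM with trace Alexa 594 label, heparin inducer 20 uM, pH 7 sodium acetate buffer, 37 C for 6 hr; endpoint ThT signal.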
Tau fluor counter: counter-screen for tau fibril formation inhibitors | Potency, µM (top dose mostly 57.7 µM), for inactives: at the top dose activity change, negative = decrease | tau K18 P301L Alexa594 fluorescence, heparin fibrillization | 280,000 tested, 0.93% active; further: potency means the concentration at half of the fitted maximal effect; nearly all actives have a fitted effect of over 55% in size
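Human K18 P301L tau (15 uM unlabeled plus 0.24 uM Alexa 594-labeled, final) in 100 mM sodium acetate pH 7 was mixed with compound and 20 uM heparin and incubated 6 hr at 37 C.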
USP1 inh: inhibitors of human USP1/UAF1 deubiquitinase | O94782 | recombinant USP1/UAF1, Ub-Rhodamine cleavage fluorescence | Potency, µM (top dose mostly 57.1 µM), for the others: at the top dose activity change, negative = inhibition, actives largely listed as inhibitors | 390,000 tested, 0.23% active | AID 743255; further: potency means the concentration at half of the fitted maximal effect; nearly all actives have a fitted effect of over 60% in size
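In this screen, compounds sit with the deubiquitinase complex (1nM) for 15 min at room temperature before Ub-Rho is added at 150nM final. Fluorescence rise is then followed for 6 reads every 60 seconds.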
Tau FP inhib: inhibitors of human tau fibril formation; K18 P301L tau heparin fibrillization, Alexa594 FP, 6 h; Potency, µM (highest dose often 57.7 µM), inactives show top-dose activity, negative = inhibition, hits mostly inhibitors; 280,000 tested, 0.39% active; further: potency means the concentration at half of the fitted maximal effect; nearly all actives have a fitted effect of over 55% in size
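Heparin (20 uM) drove fibril formation of recombinant tau K18 P301L, 15 uM unlabeled with 0.24 uM Alexa 594 label, for 6 hr at 37 C in 100 mM sodium acetate pH 7. Fluorescence polarization (555/632 nm) read 1 hr after 30 uM ThT.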
Active calls of the source: *; ? = inconclusive; nt = no result shown; [ ] = dose if it differs, or a comment. Unless noted, the call rests on the fitted dose curve; in most records, active means well fitted curve in the direction sought with a large enough effect; inconclusive means small, poorly fitted or top-dose-only effect, or another doubt; inactive means no such curve, though single readings can be large; an effect the other way counts as inactive or inconclusive. On the % scale 0 is the no-effect control and ±100 the full control effect.

SMILES | FBPA coupling cs | Tau fibril ThT | Tau fluor counter | USP1 inh | Tau FP inhib
O=S(=O)(Nc1ccc(N=Nc2ccccc2)cc1)c1ccccc1 | -0.4 | 15.8µM* | ? | ? | ?
CCOc1ccc(S(=O)(=O)N(CC)CC(=O)NCc2cccnc2)cc1 | 1.1 | nt | nt | -1.0% | nt
CC(C)c1ccc(NC(=O)C2(C)Cc3ccccc3C(=O)O2)cc1 (centres undefined) | nt | -17.5% | -19.3% | -19.9% | 5.1%
O=C1c2ccccc2C(=O)C1c1ccc2ccccc2n1 | 0.1 | 2.24µM* | -5.5% | -25.6% | 2.3%
CCc1ccc2[nH]c(=O)c(CN(Cc3ccc(OC)cc3)Cc3nnnn3CCOC)cc2c1 | -74.2* | -9.9% | -2.6% | -9.2% | 8.0%
Cc1nc(Nc2ccccc2)sc1-c1ccccc1 | -10.4 | ? | 7.94µM*[quencher] | -22.6% | 12.4%
CCCN1C(=O)/C(=C\C=C2/Sc3ccccc3N2CC)SC1=S | 4.5 | ? | 17.3% | nt | -3.6%
COc1cccc(C(=O)Nc2nc(-c3nnn(-c4cccc(Cl)c4C)c3C)ns2)c1 | nt | 4.5% | -14.4% | -5.8% | -6.0%
CC1=NN(c2ccccc2)C(=O)C1N=Nc1ccc(C)cc1 (centres undefined) | 1.0 | -20.0% | -11.9% | nt | -2.1%
COc1ccccc1NC(=O)COC(=O)c1ccc([N+](=O)[O-])s1 | 0.9 | ? | -19.4% | 14.1µM* | 4.2%
CC1=NN(c2ccccc2)C(=O)/C1=C/N(C)C | -17.0 | -8.9% | -5.0% | -18.5% | -11.9%
CCCNC(=O)Cn1ncc2c3ccccc3n(CCC)c2c1=O | nt | -0.9% | -1.1% | -3.5% | 0.7%
COc1ccc(CNc2ncnc3c2[nH]c2ccccc23)cc1 | -1.0 | ? | 20µM*[quencher] | 3.6% | -0.5%
Cc1[nH][nH]c(=O)c1C(c1ccc(-c2ccc(Cl)c(Cl)c2)o1)c1c(C)[nH][nH]c1=O | -45.4* | 8.91µM* | ? | ? | ?
O=C(O)c1ccc(-c2ccc(/C=N/Nc3ccc([N+](=O)[O-])cc3)o2)cc1 | -7.3 | nt | 11.0%[0.0958 µM] | 12.6µM* | -5.7%[0.0958 µM]
CCCCCOc1ccc(/C=C/C(=O)Nc2sc(C(C)=O)c(C)c2C(=O)OCC)cc1OC | nt | -2.2% | -1.9% | ? | 2.3%
CC(=O)O[C@@H]1C(CO[Si](C)(C)C(C)(C)C)=C(Br)C(=O)[C@@H]2O[C@]12C | -0.1 | 28.2µM* | -26.4% | nt | ?
CC(C)=CCc1c2c(c3occ(-c4ccc(O)cc4)c(=O)c3c1O)C=CC(C)(C)O2 | -6.7 | ? | 3.16µM*[quencher] | 3.0% | 22.4µM*
Cc1ccccc1NC(=O)c1sc2nc3n(c(=O)c2c1C)CCC3 | nt | -5.9% | 4.47µM*[quencher] | -0.2% | ?
CC(C)Oc1cc(NC(=O)CSCC(=O)Nc2cccc(C(F)(F)F)c2)c(Cl)cc1Cl | -5.1 | -12.2% | ? | -10.2% | 35.5µM*
CC(C)NC(=O)Cn1nnc(-c2ccc(Cl)cc2)n1 | 7.1 | 25.1µM* | ? | -9.3% | ?
O=C1NC(=S)SC1=Cc1ccccc1Cl | nt | nt | nt | -37.1% | nt
Cc1oc(-c2ccccc2Cl)nc1Cn1c(SCc2cccc(F)c2)nc2cccnc21 | nt | ? | -23.6% | -34.5% | -2.4%
CCc1ccccc1N(C)C(=O)c1cn(CC(C)C)c(=O)c2cc(OC)c(OC)cc12 | nt | -13.4% | -17.7% | -21.9% | 0.9%
CCOC(=O)C1(C)C=C(Nc2ccc(O)cc2)C(=O)N1c1ccc(O)cc1 (centres undefined) | -49.2* | 14.1µM* | ? | -19.5% | 28.2µM*
SMILES | FBPA coupling cs | Tau fibril ThT | Tau fluor counter | USP1 inh | Tau FP inhib
CC(C)c1ccc(Nc2c(-c3ccc(N(C)C)cc3)nc3cnccn23)cc1 | nt | -3.5% | ? | -11.2% | 3.0%
O=C1c2ccc3c4c(ccc(c24)C(=O)N1CCCCO)C(=O)N(CCCCO)C3=O | -39.5* | -13.3% | -18.5% | ? | -0.7%
CN1/C(=C\C(=O)Nc2ccc(Br)cc2)C(C)(C)c2ccccc21 | -1.9 | ? | 7.08µM*[quencher] | -8.6% | 3.5%
CCOC(=O)c1c(C)sc(-c2c(-c3ccc(OC)c(F)c3)[nH]c3c2c(=O)[nH]c(=O)n3C)c1O | nt | ? | 12.6µM*[quencher] | 22.4µM* | 13.4%
O=C1CC(c2nc3ccccc3[nH]2)CN1c1cccc(Cl)c1 (centres undefined) | nt | 10.5% | -1.9% | -18.6% | -3.7%
Cc1ccc(N=Nc2cc(C)ccc2O)c(C)c1 | 1.4 | nt | nt | -17.2% | nt
O=C1c2ccccc2C(=O)N1c1nccs1 | nt | nt | nt | -2.6% | nt
Cc1cccc(C)c1OCC(O)CNC(C)C (centres undefined) | -2.7 | 3.4% | -5.6% | -1.7% | -10.4%
CC(C)COc1ccc(C(=O)Nc2sc3c(c2C(=O)O)CC(C)(C)OC3)cc1 | 9.6 | 15.8µM* | ? | -22.7% | -8.3%
CN(C(=O)CSc1nnc2[nH]c(=O)cc(-c3ccccc3)n12)c1ccccc1 | nt | -16.4% | -12.2% | -19.4% | -9.0%
COC(=O)NC(/C=C/c1ccccc1)C(C(C)=O)C(=O)OC (centres undefined) | 0.1 | -4.6% | -2.6% | nt | 4.4%
Cc1ccc(N=Nc2c(N)nn3c(N)c(C#N)c(C)nc23)cc1 | 1.0 | 1.41µM* | ? | -15.1% | -9.8%
Cc1ccc(S(=O)(=O)N(CC(=O)NC2CC3CCC2C3)c2ccccc2)cc1 (centres undefined) | nt | nt | nt | 4.5% | nt
Cc1cc2cc(C=C(C#N)C#N)c(Cl)nc2cc1C | -1.3 | 3.16µM* | -13.3% | -9.1% | ?
CCOc1ccc(-c2nnc(SCC(=O)NC3CCCC3)nc2-c2ccc(OCC)c(OC)c2)cc1OC | nt | 10.9% | 13.3% | ? | 1.5%
OC(CNc1ccccc1)COc1ccc(OCC(O)CNc2ccccc2)cc1 (centres undefined) | -1.6 | 2.82µM* | 10µM*[quencher] | -3.2% | 9.8%
CCOC(=O)c1c(C)[nH]c(C)c1S(=O)(=O)NCC(=O)N1CCN(c2ccccc2OC)CC1 | nt | -3.7% | -17.5% | -20.4% | -1.9%
COc1ccc(S(=O)(=O)N(CCc2ccccc2)CC(=O)Nc2cc(C)cc(C)c2)cc1OC | nt | -5.9% | -26.1% | -24.3% | -14.6%
Cc1ccc(S(=O)(=O)/N=C2/C=C(C3C(=O)CC(C)(C)CC3=O)C(=O)c3ccccc32)cc1 | -48.5* | 8.91µM* | 8.91µM*[quencher] | ? | 22.4µM*
COc1ccc(NC(=O)CSc2n[nH]c(-c3ccccc3)n2)cc1Cl | nt | -4.6% | ? | ? | ?
CC(=O)C1=C(C)NC(SCC(=O)c2ccc(C)cc2)=C(C#N)C1c1ccco1 (centres undefined) | -11.2 | 15.8µM* | 14.1µM*[quencher] | nt | ?
Cc1cc(O)c2c(c1O)C(=O)C(O)=C(O)C2=O | -12.7 | 12.6µM* | ? | nt | 17.8µM*
COc1ccc(Nc2nc(-c3cccs3)nc3ccccc23)cc1 | 1.0 | ? | 10µM*[quencher] | 1.4% | 15.0%
COc1ccc(/C=C/C(=O)Nc2sc(C)c(C)c2C(=O)O)cc1 | nt | 2.24µM* | ? | -5.5% | -0.5%
COc1ccc(OC)c(NC(=S)NCc2cccs2)c1 | 1.7 | 2.2% | 1.6% | -3.9% | 4.4%
CCOC(=O)CSc1nc(Nc2ccc3c(c2)OCO3)c2ccccc2n1 | -6.5 | ? | 12.6µM*[quencher] | -20.4% | 14.1%
